Results as given in PubChem BioAssay.
A number with no mark means an inactive call. Calls of active or inactive are those of the source. Unless noted, no stated cut-off is given here; in the data, active means inhibition above about 25%; inactive means the rest.

Key:
[1] = target: Nuclear receptor coactivator 3 (Homo sapiens) (UniProt Q9Y6Q9); experiment: SRC3 coactivator transcriptional activity inhibitors, confirmation, cell-based, luminescence, quadruplicate (AID 588792;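 active means mean inhibition over 43.08%, the solvent-only control mean plus 3 SD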;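 further: 0% = DMSO treated cells and 100% = gossypol at 36 µM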); details: HEK293 GAL4-SRC3 luciferase reporter, at 3.6 µM, hits give high values
Chain of Nuclear receptor coactivator 3 (Homo sapiens) (Q9Y6Q9 whole entry, looked up, the tested form may be a part): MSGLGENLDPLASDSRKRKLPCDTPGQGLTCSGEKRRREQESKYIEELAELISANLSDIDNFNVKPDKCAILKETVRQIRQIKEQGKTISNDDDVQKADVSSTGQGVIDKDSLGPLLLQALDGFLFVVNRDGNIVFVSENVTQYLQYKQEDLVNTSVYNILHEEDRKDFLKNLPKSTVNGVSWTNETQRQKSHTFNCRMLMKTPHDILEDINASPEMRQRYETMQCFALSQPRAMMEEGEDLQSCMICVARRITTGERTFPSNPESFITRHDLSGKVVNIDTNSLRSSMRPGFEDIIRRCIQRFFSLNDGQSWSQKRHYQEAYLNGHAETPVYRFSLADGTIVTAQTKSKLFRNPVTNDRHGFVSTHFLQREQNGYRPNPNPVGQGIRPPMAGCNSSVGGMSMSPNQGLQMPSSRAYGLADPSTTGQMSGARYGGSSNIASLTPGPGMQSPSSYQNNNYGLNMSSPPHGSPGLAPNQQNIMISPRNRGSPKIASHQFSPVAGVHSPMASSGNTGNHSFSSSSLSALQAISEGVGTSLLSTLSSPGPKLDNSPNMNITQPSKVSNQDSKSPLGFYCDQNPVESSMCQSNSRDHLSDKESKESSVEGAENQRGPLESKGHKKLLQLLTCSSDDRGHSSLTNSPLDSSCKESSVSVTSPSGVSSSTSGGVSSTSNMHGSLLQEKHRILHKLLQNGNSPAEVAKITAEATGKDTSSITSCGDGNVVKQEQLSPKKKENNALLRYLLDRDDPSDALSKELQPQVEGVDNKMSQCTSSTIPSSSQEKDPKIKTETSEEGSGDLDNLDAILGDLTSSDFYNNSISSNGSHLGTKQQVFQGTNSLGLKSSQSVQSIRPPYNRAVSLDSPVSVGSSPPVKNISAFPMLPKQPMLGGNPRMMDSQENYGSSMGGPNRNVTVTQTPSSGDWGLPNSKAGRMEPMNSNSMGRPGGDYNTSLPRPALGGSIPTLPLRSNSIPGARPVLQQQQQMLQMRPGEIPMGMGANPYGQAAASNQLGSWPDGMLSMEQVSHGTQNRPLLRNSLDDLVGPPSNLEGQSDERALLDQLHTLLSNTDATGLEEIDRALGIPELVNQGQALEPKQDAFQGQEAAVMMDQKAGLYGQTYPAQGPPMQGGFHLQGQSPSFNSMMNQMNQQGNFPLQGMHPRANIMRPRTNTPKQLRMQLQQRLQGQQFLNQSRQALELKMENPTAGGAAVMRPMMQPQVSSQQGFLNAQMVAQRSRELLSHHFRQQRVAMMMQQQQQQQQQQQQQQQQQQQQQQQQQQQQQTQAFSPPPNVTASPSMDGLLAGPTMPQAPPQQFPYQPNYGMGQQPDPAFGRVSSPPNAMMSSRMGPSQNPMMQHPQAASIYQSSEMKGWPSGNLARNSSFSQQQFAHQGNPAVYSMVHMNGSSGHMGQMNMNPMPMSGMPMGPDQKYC

[2] = system: transactivating tegument protein VP16 (Human herpesvirus 1), Gal4-VP16 luciferase reporter; experiment: VP16 transactivation inhibitors, counter-screen for SRC3 inhibitor project, cell-based, luminescence, high throughput (AID 588794; in the data active means inhibition above about 30%); details: mammalian cells, VP16-driven luciferase reporter luminescence; at 3.6 µM; hits give high values
[3] = target: Nuclear receptor coactivator 1 (Homo sapiens) (UniProt Q15788); experiment: SRC1 coactivator transcriptional activity inhibitors, confirmation, cell-based, luminescence, quadruplicate (AID 588820;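 active means mean inhibition above 46.68%, the untreated control wells mean plus 3 SD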;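 further: 0% = DMSO wells and 100% = gossypol 36 µM treated wells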); details: HEK293 GAL4-SRC1 luciferase reporter, at 3.6 µM, hits give high values
Chain of Nuclear receptor coactivator 1 (Homo sapiens) (Q15788 whole entry, looked up, the tested form may be a part): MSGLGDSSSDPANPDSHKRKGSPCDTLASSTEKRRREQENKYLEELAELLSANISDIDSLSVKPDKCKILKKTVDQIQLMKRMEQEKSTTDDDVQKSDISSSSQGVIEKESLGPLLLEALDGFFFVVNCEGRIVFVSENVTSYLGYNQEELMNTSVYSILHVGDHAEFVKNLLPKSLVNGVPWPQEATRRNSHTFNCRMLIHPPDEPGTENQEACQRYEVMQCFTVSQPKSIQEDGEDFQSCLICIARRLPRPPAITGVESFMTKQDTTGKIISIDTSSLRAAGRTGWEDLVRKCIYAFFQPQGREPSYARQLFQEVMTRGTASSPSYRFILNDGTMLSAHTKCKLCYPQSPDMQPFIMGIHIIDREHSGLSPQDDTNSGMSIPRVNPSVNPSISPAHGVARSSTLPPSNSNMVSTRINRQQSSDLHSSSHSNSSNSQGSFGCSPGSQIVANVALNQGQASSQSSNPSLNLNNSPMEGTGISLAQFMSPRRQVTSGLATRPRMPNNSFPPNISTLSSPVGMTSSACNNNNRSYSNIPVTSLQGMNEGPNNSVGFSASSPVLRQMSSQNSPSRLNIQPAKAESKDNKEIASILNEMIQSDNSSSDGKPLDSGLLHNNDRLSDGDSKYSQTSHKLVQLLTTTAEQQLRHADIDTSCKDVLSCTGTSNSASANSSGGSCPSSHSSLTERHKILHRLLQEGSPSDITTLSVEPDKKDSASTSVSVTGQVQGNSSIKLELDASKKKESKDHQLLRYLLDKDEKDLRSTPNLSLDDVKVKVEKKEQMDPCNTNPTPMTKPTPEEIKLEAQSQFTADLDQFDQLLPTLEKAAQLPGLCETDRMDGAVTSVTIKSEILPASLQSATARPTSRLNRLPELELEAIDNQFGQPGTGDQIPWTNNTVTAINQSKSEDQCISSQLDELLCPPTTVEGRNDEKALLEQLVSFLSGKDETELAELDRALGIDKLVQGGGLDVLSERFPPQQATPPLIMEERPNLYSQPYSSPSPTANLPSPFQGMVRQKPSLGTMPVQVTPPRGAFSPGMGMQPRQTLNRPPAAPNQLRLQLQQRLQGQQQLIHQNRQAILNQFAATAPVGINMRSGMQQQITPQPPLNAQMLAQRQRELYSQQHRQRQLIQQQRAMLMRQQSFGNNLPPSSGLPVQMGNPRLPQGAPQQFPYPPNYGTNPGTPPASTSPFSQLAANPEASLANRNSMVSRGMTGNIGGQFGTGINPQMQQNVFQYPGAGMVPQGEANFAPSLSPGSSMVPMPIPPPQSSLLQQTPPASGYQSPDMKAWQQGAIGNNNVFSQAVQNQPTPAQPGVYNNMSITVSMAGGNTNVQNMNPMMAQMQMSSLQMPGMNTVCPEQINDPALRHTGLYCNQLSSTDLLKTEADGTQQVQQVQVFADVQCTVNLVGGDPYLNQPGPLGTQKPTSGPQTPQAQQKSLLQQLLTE

[4] = VP16 transactivation inhibitors, counter-screen for SRC1 inhibitor project, cell-based, luminescence, high throughput (AID 588824); details: cell-based VP16 transactivation luciferase luminescence; at 3.6 µM; hits give high values

Row | SMILES | inhibition [1] | inhibition [2] | inhibition [3] | inhibition [4]
1 | Cc1ccc(S(=O)(=O)N(C)Cc2ccc(C(=O)N/N=C/c3ccc(OC(F)F)cc3OC(F)F)cc2)cc1 | 10.9% | 18.8% | -28.9% | 20%
2 | CC(C)(C)c1cc[n+](C2=C([O-])c3ccccc3C(=O)/C2=N\S(=O)(=O)c2cccs2)cc1 | 9.53% | 9.97% | -0.27% | 7.69%
3 | CC[n+]1ccccc1/C=C/c1ccc(N(C)C)cc1 | 15.6% | 47.5% (active) | 15.4% | 40.1% (active)
4 | CC(C)(C)C(=O)NC(=S)NNC(=O)c1sc2ccccc2c1Cl | 10.1% | 3.67% | -1.3% | -6.4%
5 | Cc1ccc(N=c2c([N+](=O)[O-])nn(-c3ccc4c(c3)OCCO4)n2O)cc1F | 36.5% | -0.46% | 19.9% | -9.63%
6 | CN(C)S(=O)(=O)c1ccc(-c2csc(N/N=C/c3ccco3)n2)cc1 | -2.21% | 16.7% | -22.3% | 20.1%
7 | Cc1ccc(C(=O)CSc2cnc3ccccc3n2)cc1C | -16.1% | -33% | -96.7% | -68.1%
8 | O=C(CCCOc1ccc(Cl)cc1Cl)N/N=C/c1ccccc1O | 26.1% | 22.3% | 29.5% | 15.2%
9 | COc1ccc2[nH]c3c(c2c1)CCNC3=O | 53.2% (active) | 42.7% (active) | 62.3% (active) | 33.7% (active)
10 | COc1ccc(NC(=O)CN(C)C(=O)C2(c3ccccc3)CCCC2)cc1 | 25.3% | 8.28% | 25.3% | 4.02%
11 | Cc1ccc(C)c(NC(=O)c2ccccc2NS(=O)(=O)c2cc([N+](=O)[O-])ccc2C)c1 | 20.5% | 25.5% | 21% | 22%
12 | CC(=O)c1cccc(NC(=O)Nc2cccnc2)c1 | 64.6% (active) | 36.1% (active) | 58% (active) | 33.6% (active)
13 | COc1cccc(/C=N/NC(=O)c2cc(-c3cccn3C)n[nH]2)c1O | 41.2% | 35.7% (active) | 37.6% | 35.6% (active)
14 | O=C(N/N=C(\c1ccccc1)c1ccccn1)c1ccccc1Cl | 35.8% | 22.1% | 25.9% | 12.4%
15 | Oc1ccc(C=NNc2ccccn2)c(O)c1 | 76% (active) | -12.1% | 14.7% | -1.88%
16 | O=C(N/N=C/c1cc(Cl)cc(Cl)c1O)c1ccncc1 | 26.5% | 40.9% (active) | 30.7% | 33.7% (active)
17 | COc1cc(-c2cc3nc4ccccc4n3c(N)c2C#N)cc(OC)c1OC | 14.5% | -16.8% | -42.6% | -12.8%
18 | CC(C)(C)[C@H]1C=C(C(=O)Nc2ccccc2)O[C@@H](OCCCCO)C1 | -13.7% | -16.4% | -41.4% | -38%
19 | COc1ccc(Cl)cc1Nc1nc(-c2sc(NC(=O)C(C)(C)C)nc2C)cs1 | 15.2% | 35.9% (active) | 14.5% | 39.8% (active)
20 | COc1ccc(C(C(=O)NC2CCCCC2)N(C(=O)CCl)c2ccc(C)cc2)cc1 (stereo unspecified) | 71.8% (active) | 52.9% (active) | 35.7% | 49.2% (active)
21 | O=C(NN=C(c1ccccc1)c1ccccn1)c1ccccc1 | 44.2% (active) | 42.1% (active) | 36.7% | 43.1% (active)
22 | COc1cccc(-c2nnc3sc(C4CCCCC4)nn23)c1 | 64.5% (active) | 29.1% | 57.4% (active) | 26.4% (active)
23 | Cc1ccc2occ(/C=N/NC(=O)c3ccncc3)c(=O)c2c1 | 21.2% | 15.1% | 20.3% | 14.4%
24 | Cn1c(=O)c2c(nc(NCc3ccco3)n2C/C=C/c2ccccc2)n(C)c1=O | 36.4% | 44% (active) | 18.6% | 39.9% (active)
